Experimental data taken from the supplement of paper PMC11577813, “Eurasian spruce bark beetle detects lanierone using a highly expressed specialist odorant receptor, present in several functional sensillum types” (BMC Biology, 2024).
± gives the standard deviation of the averaged measurements.

What follows are molecules tested on (4S)-cis-verbenol A-neuron OSN class (assay: net action potential response of A-neuron (blank-subtracted) (spikes/s (Hz)); higher = stronger excitation). Details: 10 µg on filter paper; neuron: A neuron (large spike amplitude).
Protocol: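 Single sensillum recordings from antennal olfactory sensilla of live adult Ips typographus. Each compound was 10 µg in paraffin oil on filter paper, delivered as a 0.5 s puff. Net response = spikes in the first 0.5 s of response minus the 0.5 s pre-stimulus count, doubled to give Hz, with blank response subtracted. Values are for the large-spike A-neuron class of each of seven sensillum types that co-house the lanierone B-neuron; N = 1-4 sensilla, averaged.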

Structure (SMILES) | net action potential response
O=Cc1ccccc1 [Benzaldehyde] | 2 ± 6
C=CCc1ccc(OC)cc1 [Estragole] | -2 ± 3.5
Cc1ccccc1 [Toluene] | 1.33 ± 6.4
